High-throughput results deposited in PubChem BioAssay by National Center for Advancing Translational Sciences (NCATS).
Rows were chosen to be rich in hits. Some 7.6% of all compounds tested hit in one or more screens of this group.
KCNH2 3.1 inh: qHTS for Inhibitors of KCHN2 3.1: Mutant qHTS; Potassium voltage-gated channel subfamily H member 2, brain isoform KCNH2 3.1 (human); U2OS KCNH2 3.1, thallium flux FluxOr; hits give low values; activity change, % (tested at about 1.8 µM); actives 0.95% (n = 340,000);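 active = maximum activity change below -70%; inconclusive = maximum activity change from -70% to -50%; inactive = maximum activity change above -50%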;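 note: thallium influx rate constant from kinetic fluorescence after stimulation buffer; % is set by controls: 0 for no effect and ±100 for the full control effect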
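Thallium flux read-out: FluxOr dye with Red40 quencher in HBSS/HEPES, 45 min at RT. Rate constants from kinetic reads were normalized to positive and negative DMSO controls. Cells: U2OS virally expressing the 3.1 isoform.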
KB-3-1 tox: qHTS assay for MDR1-selective chemotherapeutics: Primary screen using the parental adenocarcinoma cell KB-3-1; Potency, µM (top dose mostly 46.1 µM), most hits filed as cytotoxic; KB-3-1 viability, CellTiter-Glo ATP luminescence, 72 h; actives 1.4% (n = 400,000); note: potency is the fitted concentration of half-maximal effect; % is set by controls: 0 for no effect and ±100 for the full control effect; nearly all actives have a fitted effect of over 60% in size
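Viability of parental KB-3-1 cells, measured by CellTiter-Glo luminescence, followed a 72 h incubation at 37 °C with pinned compounds in phenol-red-free DMEM containing 10% FBS.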
KCNH2 WT inh: qHTS for Inhibitors of KCHN2 3.1: Wildtype qHTS; actives 0.37% (n = 340,000); U2OS, BacMam KCNH2, thallium flux FluxOr; hits give low values; Voltage-gated inwardly rectifying potassium channel KCNH2 (Homo sapiens), Q12809; AID 720551, 2013; activity change, % at 1.84 µM;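 active = maximum activity change below -70%; inconclusive = maximum activity change between -70% and -50%; inactive = maximum activity change above -50%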; note: % is set by controls: 0 for no effect and ±100 for the full control effect
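U2OS cells were transduced with wild-type KCNH2 virus (2.03 x 10^8 / mL) for 4 h at room temperature, then cultured overnight at 37 C. Thallium flux was read with FluxOr dye. Rate constants were normalized to DMSO controls.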
MCF10A rereplic: A quantitative high throughput screen for small molecules that induce DNA re-replication in MCF 10a normal breast cells | Potency, µM (highest dose often 46.1 µM), for the others: at the top dose activity, positive = re-replication, most hits filed as activators | MCF 10A DNA re-replication, Hoechst nuclear intensity, 48 h | actives 2.9% (n = 350,000) | AID 624296, 2012; note: potency is the fitted concentration of half-maximal effect; % of control where 0% means no effect; nearly all actives have a fitted effect of over 50% in size
SW480 rereplic: A quantitative high throughput screen for small molecules that induce DNA re-replication in SW480 colon adenocarcinoma cells; SW480 DNA re-replication, Hoechst DNA content imaging, 48 h; Potency, µM (highest dose often 46.1 µM), inactives show at the top dose re-replication activation, hits mostly activators; actives 1.8% (n = 340,000); AID 624297, 2012; note: potency is the fitted concentration of half-maximal effect; % of control where 0% means no effect; nearly all actives have a fitted effect of over 55% in size
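First, 250 cells per well were seeded. Next, compound or vehicle (23 nL) was pinned in, plates sat 48 hr at 37 C. Finally Hoechst was added for 40 min before fluorescence scanning.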
KB-V1 MDR tox: qHTS assay for MDR1-selective chemotherapeutics: Primary screen using the drug-selected MDR subline cells KB-V1; KB-V1 MDR cells viability, CellTiter-Glo, 72 h; Potency, µM (highest dose often 46.1 µM), usual class: cytotoxic; actives 3.4% (n = 400,000); AID 1347076, 2019; note: potency is the fitted concentration of half-maximal effect; % is set by controls: 0 for no effect and ±100 for the full control effect; nearly all actives have a fitted effect of over 60% in size
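Readout: CellTiter-Glo luminescence, 10 min after addition. Cells: KB-V1 MDR subline, 72 h at 37 degrees C with compound. Analysis: corrected, normalized data fitted to concentration-effect curves.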
The depositor's hits bear a star; i = inactive; u = inconclusive; x = no result shown; ! = not confirmed by another sample; [ ] = dose if it differs, or a comment. Unless noted, calls come from the whole dose curve; as a rule, active = well fitted curve in the direction sought with a large enough effect; inconclusive = small, poorly fitted or top-dose-only effect, or another doubt; inactive = no such curve, though single readings can be large; an effect the other way counts as inactive or inconclusive.

SMILES	KCNH2 3.1 inh	KB-3-1 tox	KCNH2 WT inh	MCF10A rereplic	SW480 rereplic	KB-V1 MDR tox
Cc1ccc(NC(=O)c2cccc(-n3cnnn3)c2)cc1Cl	-4	i	-2	u	0.65µM*	i
CCN(C(=O)CSc1nc(-c2ccc(C(C)C)cc2)no1)c1ccccc1	x	i	x	x	x	i
Cc1ccc(-c2c(C#N)c(N)nc3c2CCCCC3)cc1	0	i	-19	1%	2%	i
Cc1ccc(CCNC(=O)c2c(C)nn(-c3ccc(F)cc3)c2-n2cccc2)cc1	x	3.3µM*	x	x	x	5.8µM*
CCCn1nc(C(=O)NC2CCCc3ccccc32)c2ccccc2c1=O (stereo not given)	-12	i	6	4%	11%	23µM*
Cc1cc(NC(=O)c2ccccc2Cl)ccc1NC(=O)c1ccccc1Cl	4	i	-8	3%	-3%	i
Cc1cc(NC(=O)C23CCC(C)(C(=O)O2)C3(C)C)no1 (stereo not given)	-191*	i	-22	-4%	-5%	i
N#Cc1cc2c(nc1SCc1ccc(Cl)nc1)CCCCC2	-8	i	-5	26%	-4%	i
CCOc1ccc(/C=N/NC(=O)C(=O)N2CCCCCC2)c2ccccc12	-4	i	14	u	3%	i
O=C(O)c1cccc(-n2c(/C=C/c3ccccc3)nc3ccccc3c2=O)c1	-6	i	-2	15%	u	i
CCc1nc(SCC(=O)NC2CCCC2)c2oc3ccccc3c2n1	0	i	2	4%	0%	u
Cc1c(C(=O)Nc2ccc3c(c2)OCCO3)sc2nc(-c3ccccc3)cn12	-4	u	-14	-1%	-1%	12µM*
COCc1nc2ccccc2n1Cc1cccc(C)c1	2	i	-7	-1%	-6%	16µM*!
CSc1nnc(-c2ccccc2)n1N	10	i	2	0%	-2%	i
CSc1ccc(Cl)c(C(=O)Nc2ccc(Cl)cn2)c1	20	23µM*	0	21µM*	21µM*	i
COc1ccc(-c2cnn3c(N)c(S(=O)(=O)C(C)(C)C)cnc23)cc1	-7	i	-6	15%	u	15µM*
COc1ccc(CCNC(=O)c2cnn3c2NC(=C2CC2)C=C3C(F)F)cc1OC	x	u	x	x	x	i
CCOC(=O)CNC(c1ccccc1)c1cc(Br)ccc1NC(=O)CCN1CCOCC1 (stereo not given)	-1	i	x	10µM*	107%	u
Cc1ccc(C(=O)N/C(=C\c2ccc(C(C)C)cc2)C(=O)NCCCN2CCOCC2)cc1	12	i	-20	-3%	u	i
OC[C@@H]1O[C@](CO)(O[C@H]2O[C@H](CO)[C@@H](O)[C@H](O)[C@H]2O)[C@H](O)[C@H]1O	x	x	x	0%	-3%	x
O=C(Nc1cccc(NC(=O)c2ccc([N+](=O)[O-])o2)c1)c1ccco1	3	u	-1	2.3µM*	4.1µM*	u
COc1cc(NCCCC(C)N)c2ncccc2c1 (stereo not given)	-2	u	0	17%	u	i
Cc1cccc(N2CCN(c3nc4ccc(C)cc4n4cnnc34)CC2C)c1 (stereo not given)	x	i	x	x	x	i
Cc1cc(C)n(-c2c(C)[nH]c3ccccc23)n1	-10	u	13	0%	-4%	u
CCOC(=O)c1c(NC(=O)/C=C/C(=O)O)sc(C)c1-c1ccc(F)cc1	7	u	5	u	0%	u
SMILES	KCNH2 3.1 inh	KB-3-1 tox	KCNH2 WT inh	MCF10A rereplic	SW480 rereplic	KB-V1 MDR tox
CC(C)C(=O)Nc1cccc(C(=O)OCC(=O)c2ccc(Cl)cc2Cl)c1	12	i	4	10%	3%	15µM*
O=C(/C=C/c1ccc(F)cc1)NC(=S)NNC(=O)c1cnccn1	21	5.8µM*	-2	4%	14%	u
CC(=O)C1CCC2C3CC=C4CC(SC(=N)N)CCC4(C)C3CCC12C (stereo not given)	-13	u	33	u	u	23µM*
CC(C)CCSc1nc(N)c(C#N)cc1C#N	7	i	13	17%	-1%	21µM*
Sc1ccccc1N=Cc1cccs1	-5	i	10	x	x	i
C[C@]12c3[nH]c4cc(-c5ccco5)ccc4c3CCN1C(=O)[C@@H](CC(=O)NCCCn1ccnc1)C[C@@H]2C(=O)N1CCOCC1	-12	i	0	-17%	-8%[9.22 µM]	i
COc1cc(N(C)C)ccc1/C=C/c1ccnc2ccccc12	x	i	x	x	x	u
CCOc1ccccc1CNS(=O)(=O)c1cnc[nH]1	-3	i	-22	-12%	-4%	i
CC(=O)NCc1ccc(S(=O)(=O)N/N=C/c2ccc(N(C)C)cc2)cc1	6	i	-3	0%	15%	i
O=[N+]([O-])c1ccc2nc(-c3ccc(Cl)cc3)n(OCc3ccccc3)c2c1	6	i	4	7%	-11%	i
COc1ccc(C)cc1NC(=O)c1cnc2scc(C)n2c1=O	-7	i	7	23µM*	u	i
Cc1cc(C)c(O)c(CN(C)Cc2cc(Cl)cc(Cl)c2O)c1	-2	u	5	1.6µM*	u	u
CCOc1ccc(CCNC(=O)Cn2nc(C)n3cccc3c2=O)cc1OCC	-20	i	-6	4%	-6%	i
CCCOc1ccc(C(O)(CCN2CCCCC2)c2ccccc2OC)cc1 (stereo not given)	-20	u	x	21%	29%	i
Nc1ccc2nc(-c3ccccc3)c(-c3ccccc3)nc2c1	9	i	-3	21µM*	23µM*	i
